Compounds without any hit were thinned out: in the full panel of roughly 79,000, 15% have a hit. Unmarked numbers belong to inactive results. Activity calls are given as the source filed them. Rule as the data show it: active = growth inhibition above about 70%; inactive = the rest. *1 amine or outer side, *2 acyl side, *3 side chain or, on linkers, in order; H or OH if unused. Where a SMILES comes first, the peptide text is derived from it. [ ]: non-standard residue; d: D form. X12 = NC(N)=NCC(O)CC(N[*:1])C(=O)[*:2]; Orn = NCCC[CH](N)C(=O)O

The nature of assay [1]: NCI Yeast Anticancer Drug Screen. Data for the rad50 strain (AID 155).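 Also: 0% = growth of vehicle-only cultures of the same strain.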 The following applies: S. cerevisiae rad50 strain growth inhibition; at 50.0 µM; stronger effect = higher value. The gist of the method: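 Vehicle-treated cultures provide the reference for the growth inhibition reported for compound-exposed, repair-deficient yeast.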
Assay [2] can be described thus: NCI Yeast Anticancer Drug Screen. Data for the mec2-1 strain (AID 157). The following applies: S. cerevisiae mec2-1 strain, at 50.0 µM, stronger effect = higher value. The gist of the method:
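Mutant yeast (mec2-1) grown with compound; growth inhibition relative to vehicle control reported.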

Assay [3] is described as follows: NCI Yeast Anticancer Drug Screen. Data for the sgs1 mgt1 strain (AID 161).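 Also: 0% = growth of cultures given vehicle only.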 The following applies: S. cerevisiae sgs1 mgt1 strain, at 50.0 µM, stronger effect = higher value. In a few lines:
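This yeast growth screen uses a strain with defined DNA-repair lesions; compound-treated growth is compared with vehicle-treated growth.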

Assay [4] can be described thus: NCI Yeast Anticancer Drug Screen. Data for the cln2 rad14 strain (AID 165).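 Also: 0% = growth equal to vehicle treated cultures.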 The following applies: S. cerevisiae cln2 rad14 strain, at 50.0 µM, stronger effect = higher value. The gist of the method:
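Readout is yeast growth inhibition versus vehicle-treated controls, using a strain with cln2 and rad14 alterations exposed to compound.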

Assay [5] in a line: NCI Yeast Anticancer Drug Screen. Data for the bub3 strain (AID 167). The following applies: S. cerevisiae bub3 mutant strain, at 50.0 µM, stronger effect = higher value. The gist of the method:
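Mutant yeast screening strain plus compound; vehicle-treated cultures serve as the 0% inhibition reference.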

Assay [6] is described as follows: NCI Yeast Anticancer Drug Screen. Data for the mlh1 rad18 strain (AID 175). The following applies: S. cerevisiae mlh1 rad18 strain growth inhibition; at 50.0 µM; stronger effect = higher value. The gist of the method:
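Genetically defined yeast (DNA repair-deficient) exposed to compounds; growth inhibition determined relative to vehicle.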

Take `CS(=O)(=O)c1ccc(N2CCCCC2)c([N+](=O)[O-])c1`: the growth inhibition was 29.9% in assay [1]; 6.05% in assay [2]; 27.6% in assay [3]; 16.7% in assay [4]; 10.9% in assay [5]; -4.9% in assay [6].

For the compound `c1ccc(-c2nc(-c3ccccc3SSc3ccccc3-c3nc(-c4ccccc4)nn3-c3ccccc3)n(-c3ccccc3)n2)cc1`, the growth inhibition in assay [1] was -14.5%; in assay [2], -6.3%; in assay [3] it was 0.8%; in assay [4], 3.25%; in assay [5], -8.8%; in assay [6], 18.9%.

For `O=C(O)CC1(c2ccccc2)CCCCC1`, the growth inhibition in assay [1] is -1.1%; in assay [2], 7.05%; in assay [3], 0.65%; in assay [4] it was -6.2%; in assay [5], 46.8%; in assay [6], 2.3%.

As for `c1ccc(-n2nc3ccc4nonc4c3n2)cc1`, the growth inhibition is -17.9% in assay [1]; -20.8% in assay [2]; -10.5% in assay [3]; 7.4% in assay [4]; -0.05% in assay [5]; -1.55% in assay [6].

As for `OCC(O)C(O)C(O)C(O)C(O)C(O)CO` (stereo not drawn), the growth inhibition in assay [1] is 1.8%; in assay [2], 3.65%; in assay [3], 7.35%; in assay [4], 5.75%; in assay [5], -1.2%; in assay [6], 3.35%.

For `c1ccc2c(c1)ccc1c2ccc2c1cc1ccccn12`, the growth inhibition is -4.2% in assay [1]; 7.45% in assay [2]; -13.2% in assay [3]; -14.7% in assay [4]; -20.3% in assay [5]; 0.8% in assay [6].

As for `Cc1c2ccccc2c(CN(C)CC(=O)NCC(=O)NCC(=O)O)c2ccccc12`, the growth inhibition in assay [1] is 97.5% (active); in assay [2], 97.7% (active); in assay [3], 97.5% (active); in assay [4], 97.5% (active); in assay [5] it was 98.2% (active); in assay [6], 98.5% (active).

On to `CC1=NN(C(=O)c2ccc(Cl)cc2)C(=O)/C1=C/c1ccc(O)cc1`, for which the growth inhibition in assay [1] was -6.65%; in assay [2] it was -16.6%; in assay [3] it was -38.6%; in assay [4] it was -7.55%; in assay [5], -3.55%; in assay [6] it was -19.9%.

For the compound `Cc1ccc([N+](=O)[O-])c(P(=O)(O)O)c1`, the growth inhibition in assay [1] is 12.6%; in assay [2], 13%; in assay [3] it was -14.7%; in assay [4], -3.45%; in assay [5], 3.4%; in assay [6], -12.2%.

In the case of `O=c1c(Cl)c(Cl)cnn1CCc1ccncc1`, the growth inhibition in assay [1] was 2.2%; in assay [2], -4.05%; in assay [3] it was -19.6%; in assay [4], 11.4%; in assay [5] it was -7.3%; in assay [6], -2.65%.

In the case of `CC(O)C(NC(=O)C(CCCN)NC(=O)C(CC(O)CN=C(N)N)NC(=O)C(N)CCCN=C(N)N)C(=O)NC(CCCN)C(=O)NC(CC(O)CN=C(N)N)C(=O)NC(Cc1ccc(O)cc1)C(=O)O` (stereo not drawn) (H-R[X12][Orn]T[Orn][X12]Y-OH; configuration not given here), the growth inhibition in assay [1] was -0.15%; in assay [2] it was -19.4%; in assay [3], -4.1%; in assay [4], 15.1%; in assay [5] it was -15.2%; in assay [6], 2.45%.

`COc1ccc(OC)c2c(Cl)cc(NCCCN3CCN(CCCNc4cc(Cl)c5c(OC)ccc(OC)c5n4)CC3)nc12`: the growth inhibition in assay [1] was 13.5%; in assay [2], 16.4%; in assay [3], 21.8%; in assay [4], -24.1%; in assay [5], 4.65%; in assay [6] it was 25.1%.

For `C=C1CC/C=C(\C)C(=O)C(O)C2C1CC2(C)C` (stereo not drawn), the growth inhibition is 14.9% in assay [1]; -13.7% in assay [2]; 67.2% in assay [3]; 16.4% in assay [4]; 23.9% in assay [5]; 78.8% (active) in assay [6].

Turning to `CCCCN(CCCC)CCC(O)c1cc(-c2ccc(C(F)(F)F)cc2)nc(-c2ccc(C(F)(F)F)cc2)c1` (stereo not drawn), the growth inhibition in assay [1] is 24.3%; in assay [2] it was -4.9%; in assay [3], -37.6%; in assay [4], -8.7%; in assay [5] it was -55.6%; in assay [6] it was -41.2%.

On to `CC(O)(c1ccco1)c1nc2ccccc2s1` (stereo not drawn), for which the growth inhibition is -10.4% in assay [1]; 15.6% in assay [2]; 0.55% in assay [3]; -6.2% in assay [4]; -1.25% in assay [5]; -11.8% in assay [6].

Take `CC(=O)OC/C(C)=N\NS(=O)(=O)c1cc(Cl)c(Cl)cc1Cl`: the growth inhibition in assay [1] was 15.1%; in assay [2] it was 16.4%; in assay [3], 15.8%; in assay [4], 13.8%; in assay [5] it was 6.8%; in assay [6] it was 13.5%.

With `CC(O)CC(C)(C)O` (stereo not drawn), the growth inhibition in assay [1] was 28.1%; in assay [2] it was 13.1%; in assay [3], 8.55%; in assay [4] it was 9.9%; in assay [5], 15.3%; in assay [6], 4.2%.

Consider `CCOC(=O)/C=C\C(=O)O.[Mn]`, for which the growth inhibition was -16.2% in assay [1]; -21.4% in assay [2]; -7.65% in assay [3]; -22.9% in assay [4]; -31% in assay [5]; -33.5% in assay [6].

Source of the values: PubChem BioAssay (NCI).
